The supplement of paper PMC10849652
About 8,800 targets were measured; listed, in parts, are those with a hit and a random draw of the rest. About 0.5% of all pairs of compound and target were hits.

How the values were obtained:
Test in all cases: log2 fold change, soluble protein after heating vs DMSO (PISA); higher = thermal stabilisation; K562 lysate, 10 uM; active = over 0.2 and 3.5 SD of the protein, either way, in both replicates (recomputed)
erlotinib = compound: C#Cc1cccc(Nc2ncnc3cc(OCCOC)c(OCCOC)cc23)c1 [erlotinib]
How it was run: (§1)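 Quantification was by TMTpro 16plex LC-MS/MS with equalised channel sums, applied to the supernatant after 21,000xg for 90 min. Samples were crude K562 extract at 1 mg/mL protein in PBS pH 7.4 with 1 mM MgCl2, treated with 10 μM compound for 30 min, heated for 3 min across 48°C-58°C, pooled and brought to 0.5% NP-40 at 4°C. Values are log-two fold changes in thermal stability relative to solvent controls, from duplicates.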

[1] = compound: C/C(=N\NC(=O)C1=CC(=CC=C1)S(=O)(=O)N2CCOCC2)/C3=C(C=CC(=C3)Cl)O
How it was run: as §1

[2] = compound: C1=CC(=CC=C1C2=NC3=C(N2)C=C(C=C3)C(=O)N)OC4=CC=C(C=C4)Cl
How it was run: as §1

[3] = compound: C1=CC2=C(C=CC(=C2)/C=C\3/C(=O)NC(=NCC4=CC=CS4)S3)N=C1
How it was run: as §1

[4] = compound: C1=CC2=NC=CN=C2C=C1/C=C/3\C(=O)NC(=O)S3
How it was run: as §1

[5] = compound: C1=CC=C(C=C1)C2=NC(=C(N2)C3=CC=NC=C3)C4=CC(=C(C=C4)Cl)O
How it was run: as §1

[6] = compound: C1=CC=C2C(=C1)C3=NNC4=CC=CC(=C43)C2=O
How it was run: as §1

[7] = compound: C1CCN(C1)C(=O)NC2=CC=CC(=C2)NC3=NC=C(C(=N3)NCCC4=CN=CN4)Br
How it was run: as §1

[8] = compound: C1CN(CCC1(CC2=CC=C(C=C2)Cl)N)C3=NC=NC4=C3C=CN4
How it was run: as §1

IRAK-1-4 Inhibitor I = compound: C1COCCN1CCN2C3=CC=CC=C3N=C2NC(=O)C4=CC(=CC=C4)[N+](=O)[O-] [IRAK-1-4 Inhibitor I]
How it was run: as §1

Measured: log2 fold change

PPCDC (UniProt Q96CD2)
inactive: erlotinib -0.019 | [1] 0.075 | [2] 0.033 | [3] -0.115 | [4] 0.004 | [5] 0.002 | [6] -0.115 | [7] -0.05 | [8] 0.084 | IRAK-1-4 Inhibitor I 0.023

PPFIA2 (UniProt O75334)
inactive: erlotinib 0.019 | [1] -0.005 | [2] 0.02 | [3] -0.004 | [4] 0.065 | [5] 0.012 | [6] -0.006 | [7] 0.02 | [8] -0.074 | IRAK-1-4 Inhibitor I -0.022

PMS2 (UniProt P54278)
Sequence of UniProt P54278 (P54278 whole entry, looked up): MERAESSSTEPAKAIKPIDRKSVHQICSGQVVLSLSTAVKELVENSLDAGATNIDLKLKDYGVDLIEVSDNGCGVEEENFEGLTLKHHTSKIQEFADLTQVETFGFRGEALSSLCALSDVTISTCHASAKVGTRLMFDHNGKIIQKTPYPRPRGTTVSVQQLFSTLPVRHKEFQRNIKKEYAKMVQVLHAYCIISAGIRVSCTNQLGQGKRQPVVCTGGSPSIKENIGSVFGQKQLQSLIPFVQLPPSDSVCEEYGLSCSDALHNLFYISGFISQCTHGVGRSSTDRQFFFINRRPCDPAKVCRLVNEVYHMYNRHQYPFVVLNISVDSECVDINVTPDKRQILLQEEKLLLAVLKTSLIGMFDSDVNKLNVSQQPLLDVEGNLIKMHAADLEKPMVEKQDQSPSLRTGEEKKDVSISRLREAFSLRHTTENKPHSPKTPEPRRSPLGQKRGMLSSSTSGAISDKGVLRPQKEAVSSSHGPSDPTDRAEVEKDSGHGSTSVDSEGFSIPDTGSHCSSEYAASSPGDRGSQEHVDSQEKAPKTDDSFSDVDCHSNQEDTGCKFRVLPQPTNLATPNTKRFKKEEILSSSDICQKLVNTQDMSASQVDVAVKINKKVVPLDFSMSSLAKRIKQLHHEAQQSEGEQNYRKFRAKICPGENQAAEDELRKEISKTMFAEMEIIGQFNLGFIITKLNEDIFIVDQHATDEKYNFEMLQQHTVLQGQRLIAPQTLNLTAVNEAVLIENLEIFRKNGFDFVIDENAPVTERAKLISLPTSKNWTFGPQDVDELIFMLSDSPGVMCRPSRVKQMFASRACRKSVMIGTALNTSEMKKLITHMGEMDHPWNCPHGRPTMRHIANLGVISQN
inactive: erlotinib 0.036 | [1] 0.012 | [2] -0.058 | [3] -0.005 | [4] -0.015 | [5] -0.028 | [6] -0.032 | [7] -0.013 | [8] 0.012 | IRAK-1-4 Inhibitor I 0.001

PHOSPHO2 (UniProt Q8TCD6)
Sequence of UniProt Q8TCD6 (Q8TCD6 whole entry, looked up): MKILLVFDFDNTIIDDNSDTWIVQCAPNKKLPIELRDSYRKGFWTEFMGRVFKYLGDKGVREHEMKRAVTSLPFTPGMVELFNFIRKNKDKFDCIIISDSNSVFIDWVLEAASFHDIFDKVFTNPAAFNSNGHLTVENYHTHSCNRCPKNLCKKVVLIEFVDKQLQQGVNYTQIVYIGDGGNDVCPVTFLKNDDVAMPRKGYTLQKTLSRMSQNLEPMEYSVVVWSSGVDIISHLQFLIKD
inactive: erlotinib -0.018 | [1] -0.225 | [2] 0.046 | [3] -0.032 | [4] -0.027 | [5] -0.002 | [6] 0.072 | [7] 0.224 | [8] -0.16 | IRAK-1-4 Inhibitor I -0.014

PRKD3 (UniProt O94806)
inactive: erlotinib -0.041 | [1] 0.105 | [2] -0.123 | [3] -0.145 | [4] 0.039 | [5] 0.115 | [6] 0.123 | [7] -0.163 | [8] -0.115 | IRAK-1-4 Inhibitor I 0.053

PIM1 isoform 2 (UniProt P11309)
inactive: erlotinib 0.118 | [1] -0.106 | [2] -0.164 | [3] 0.028 | [4] 0.238 | [5] 0.123 | [6] -0.034 | [7] -0.077 | [8] 0.02 | IRAK-1-4 Inhibitor I -0.076

PPME1 (UniProt Q9Y570)
inactive: erlotinib 0.129 | [2] 0.003 | [4] -0.09 | [7] -0.025 | [8] -0.033

PPP1R11 (UniProt O60927)
Sequence of UniProt O60927 (O60927 whole entry, looked up): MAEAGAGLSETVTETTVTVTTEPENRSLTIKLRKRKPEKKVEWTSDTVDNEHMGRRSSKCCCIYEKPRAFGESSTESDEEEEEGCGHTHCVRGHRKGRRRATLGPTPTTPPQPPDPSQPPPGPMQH
inactive: erlotinib -0.046 | [2] 0.015 | [4] 0.01 | [5] 0.004 | [7] 0 | [8] -0.03 | IRAK-1-4 Inhibitor I 0.132

POM121C (UniProt A8CG34)
Sequence of UniProt A8CG34 (A8CG34 whole entry, looked up): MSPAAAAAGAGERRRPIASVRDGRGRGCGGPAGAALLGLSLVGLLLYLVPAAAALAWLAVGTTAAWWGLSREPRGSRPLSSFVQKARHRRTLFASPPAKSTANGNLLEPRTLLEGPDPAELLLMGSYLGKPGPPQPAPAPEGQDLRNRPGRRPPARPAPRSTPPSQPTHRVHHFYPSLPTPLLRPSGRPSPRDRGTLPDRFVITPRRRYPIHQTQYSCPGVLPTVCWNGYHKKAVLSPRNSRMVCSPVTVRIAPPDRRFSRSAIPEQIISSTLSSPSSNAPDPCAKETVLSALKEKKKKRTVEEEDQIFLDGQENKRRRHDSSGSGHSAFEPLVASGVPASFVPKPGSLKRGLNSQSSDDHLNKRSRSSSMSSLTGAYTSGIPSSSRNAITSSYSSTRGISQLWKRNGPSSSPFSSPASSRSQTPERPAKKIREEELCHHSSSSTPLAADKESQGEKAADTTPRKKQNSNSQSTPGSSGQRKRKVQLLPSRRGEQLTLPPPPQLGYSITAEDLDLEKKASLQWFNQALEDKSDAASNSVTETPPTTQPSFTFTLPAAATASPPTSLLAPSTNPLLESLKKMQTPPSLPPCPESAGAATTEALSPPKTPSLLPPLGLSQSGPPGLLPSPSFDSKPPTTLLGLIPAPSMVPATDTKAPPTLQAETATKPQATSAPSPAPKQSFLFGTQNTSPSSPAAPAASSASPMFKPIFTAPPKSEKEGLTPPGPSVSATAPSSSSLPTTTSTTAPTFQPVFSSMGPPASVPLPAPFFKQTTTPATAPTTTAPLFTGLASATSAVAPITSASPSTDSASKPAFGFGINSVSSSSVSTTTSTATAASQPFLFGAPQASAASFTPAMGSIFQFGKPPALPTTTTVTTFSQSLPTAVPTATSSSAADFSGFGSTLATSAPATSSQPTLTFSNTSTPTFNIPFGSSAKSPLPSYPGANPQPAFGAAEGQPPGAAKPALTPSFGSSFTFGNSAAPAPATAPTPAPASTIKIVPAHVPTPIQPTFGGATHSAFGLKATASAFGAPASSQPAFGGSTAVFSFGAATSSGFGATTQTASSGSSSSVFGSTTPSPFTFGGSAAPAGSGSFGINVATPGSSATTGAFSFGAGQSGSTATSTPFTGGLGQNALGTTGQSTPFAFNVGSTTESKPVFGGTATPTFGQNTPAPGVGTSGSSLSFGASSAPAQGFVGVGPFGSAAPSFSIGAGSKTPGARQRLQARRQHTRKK
inactive: erlotinib 0.001 | [2] 0.027 | [4] 0.032 | [5] -0.064 | IRAK-1-4 Inhibitor I -0.069

PPP1R14C (UniProt Q8TAE6)
inactive: [1] 0.018 | [3] -0.092 | [4] -0.05 | [5] 0.001 | [6] 0.021 | [7] 0.052 | [8] -0.02 | IRAK-1-4 Inhibitor I -0.014

PRIM1 (UniProt P49642)
inactive: erlotinib -0.004 | [1] 0.061 | [2] -0.011 | [3] -0.01 | [4] -0.03 | [5] 0.02 | [6] 0 | [7] -0.006 | [8] 0.002 | IRAK-1-4 Inhibitor I 0.003

PECR (UniProt Q9BY49)
inactive: [7] -0.004 | [8] 0.056

PFN1 (UniProt I3L3D5)
inactive: [4] 0.054 | [5] 0.045 | [7] 0.009 | [8] 0.03 | IRAK-1-4 Inhibitor I 0.005

PEX2 (UniProt P28328)
Sequence of UniProt P28328 (P28328 whole entry, looked up): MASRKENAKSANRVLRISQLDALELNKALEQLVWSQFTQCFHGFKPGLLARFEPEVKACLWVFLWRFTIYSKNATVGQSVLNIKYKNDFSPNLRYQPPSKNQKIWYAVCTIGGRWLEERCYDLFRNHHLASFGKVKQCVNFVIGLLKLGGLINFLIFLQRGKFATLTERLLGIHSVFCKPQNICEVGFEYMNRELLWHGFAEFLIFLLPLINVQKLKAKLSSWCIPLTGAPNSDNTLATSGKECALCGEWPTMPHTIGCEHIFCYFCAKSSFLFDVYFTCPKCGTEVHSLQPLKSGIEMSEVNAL
inactive: erlotinib 0.106 | [2] 0.068 | [3] 0.048 | [4] -0.128 | [5] 0.082 | [6] -0.119 | IRAK-1-4 Inhibitor I -0.04
active: [1] -0.731

POLR2M (UniProt Q6EEV4)
Sequence of UniProt Q6EEV4 (Q6EEV4 whole entry, looked up): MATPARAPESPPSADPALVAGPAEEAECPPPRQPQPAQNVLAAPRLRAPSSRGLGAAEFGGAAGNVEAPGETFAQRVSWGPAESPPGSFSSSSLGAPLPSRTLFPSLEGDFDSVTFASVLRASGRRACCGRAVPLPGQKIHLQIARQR
inactive: erlotinib 0.011 | [1] 0.164 | [2] -0.025 | [3] -0.031 | [4] -0.045 | [6] -0.111 | [7] 0.052 | [8] -0.01

PTMA isoform 2 (UniProt P06454)
inactive: [4] 0.015

PRRG1 (UniProt O14668)
inactive: [5] -0.006 | IRAK-1-4 Inhibitor I 0.06

PPIC (UniProt P45877)
Sequence of UniProt P45877 (P45877 whole entry, looked up): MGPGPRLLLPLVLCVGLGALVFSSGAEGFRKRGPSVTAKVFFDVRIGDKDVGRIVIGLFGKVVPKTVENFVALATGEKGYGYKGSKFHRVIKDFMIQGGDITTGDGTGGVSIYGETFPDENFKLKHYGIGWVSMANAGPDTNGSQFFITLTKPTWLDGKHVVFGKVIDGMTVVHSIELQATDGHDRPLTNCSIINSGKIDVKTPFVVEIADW
inactive: erlotinib 0.049 | [1] -0.042 | [2] 0.119 | [3] 0.025 | [4] 0.265 | [5] -0.032 | [6] 0.036 | IRAK-1-4 Inhibitor I 0.06

PLXND1 (UniProt Q9Y4D7)
inactive: erlotinib -0.067 | [2] 0.073 | [4] -0.048 | [5] -0.016 | IRAK-1-4 Inhibitor I -0.032

PRG4 (UniProt Q92954)
inactive: [4] -0.296 | [5] -0.027 | IRAK-1-4 Inhibitor I 0.057

PRADC1 (UniProt Q9BSG0)
Sequence of UniProt Q9BSG0 (Q9BSG0 whole entry, looked up): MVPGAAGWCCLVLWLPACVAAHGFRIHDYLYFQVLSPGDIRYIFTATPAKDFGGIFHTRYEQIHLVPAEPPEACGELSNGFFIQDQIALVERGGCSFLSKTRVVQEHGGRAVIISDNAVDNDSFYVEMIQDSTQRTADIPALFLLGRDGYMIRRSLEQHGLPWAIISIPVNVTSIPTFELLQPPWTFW
inactive: erlotinib -0.016 | [2] 0.027 | [4] 0.018 | [5] 0 | IRAK-1-4 Inhibitor I 0.017

PHOSPHO2 (UniProt C9JD35)
inactive: [7] 0.069 | [8] -0.21

PHC1 (UniProt P78364)
inactive: [1] 0.032 | [3] -0.004 | [4] -0.075 | [6] -0.051 | [7] 0.021 | [8] -0.01

PDAP1 (UniProt Q13442)
Sequence of UniProt Q13442 (Q13442 whole entry, looked up): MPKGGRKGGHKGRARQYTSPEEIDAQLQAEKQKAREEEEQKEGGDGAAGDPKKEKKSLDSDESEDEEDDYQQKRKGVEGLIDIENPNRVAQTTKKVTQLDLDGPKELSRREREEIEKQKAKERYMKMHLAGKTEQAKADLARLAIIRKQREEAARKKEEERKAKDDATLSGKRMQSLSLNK
inactive: erlotinib -0.01 | [1] -0.022 | [2] 0.02 | [3] -0.005 | [4] 0.001 | [5] -0.007 | [6] 0.023 | [7] 0.016 | [8] -0.012 | IRAK-1-4 Inhibitor I 0.026

PNPLA4 (UniProt P41247)
Sequence of UniProt P41247 (P41247 whole entry, looked up): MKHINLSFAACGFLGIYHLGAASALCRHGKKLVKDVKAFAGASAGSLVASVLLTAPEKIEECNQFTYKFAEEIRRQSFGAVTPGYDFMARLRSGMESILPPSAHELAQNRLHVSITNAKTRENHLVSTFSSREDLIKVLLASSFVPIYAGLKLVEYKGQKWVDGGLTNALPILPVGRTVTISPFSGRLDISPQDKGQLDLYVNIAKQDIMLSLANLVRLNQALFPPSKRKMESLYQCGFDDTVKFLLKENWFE
inactive: [1] 0.064 | [3] 0.1 | [5] 0.051 | [6] 0.1 | [7] 0.086 | [8] 0.09 | IRAK-1-4 Inhibitor I -0.001

PDE4DIP (UniProt E9PS60)
inactive: erlotinib 0.026 | [1] -0.056 | [2] -0.13 | [3] 0.044 | [6] 0.039 | [7] 0.114 | [8] 0.063

PCBP2 isoform 8 (UniProt Q15366)
inactive: erlotinib 0.118 | [1] -0.287 | [2] 0.024 | [3] 0.001 | [4] -0.039 | [5] 0.087 | [6] -0.041 | [7] -0.088 | [8] 0.01 | IRAK-1-4 Inhibitor I 0.018

PYGO2 (UniProt Q9BRQ0)
inactive: erlotinib -0.047 | [2] 0.045 | [4] -0.039 | [5] 0.115 | [7] 0.012 | [8] 0.049 | IRAK-1-4 Inhibitor I 0.051

POLR2F (UniProt U3KPV3)
inactive: [7] -0.055 | [8] 0.084

PHGDH, A0A286YFE1
inactive: [4] -0.166

PCBP2 (UniProt F8VRH0)
inactive: erlotinib 0.084 | [2] -0.182 | [5] -0.092 | IRAK-1-4 Inhibitor I 0.11

PICALM (UniProt H0YCY1)
inactive: erlotinib -0.09 | [2] 0.108

PIAS2 (UniProt O75928)
Sequence of UniProt O75928 (O75928 whole entry, looked up): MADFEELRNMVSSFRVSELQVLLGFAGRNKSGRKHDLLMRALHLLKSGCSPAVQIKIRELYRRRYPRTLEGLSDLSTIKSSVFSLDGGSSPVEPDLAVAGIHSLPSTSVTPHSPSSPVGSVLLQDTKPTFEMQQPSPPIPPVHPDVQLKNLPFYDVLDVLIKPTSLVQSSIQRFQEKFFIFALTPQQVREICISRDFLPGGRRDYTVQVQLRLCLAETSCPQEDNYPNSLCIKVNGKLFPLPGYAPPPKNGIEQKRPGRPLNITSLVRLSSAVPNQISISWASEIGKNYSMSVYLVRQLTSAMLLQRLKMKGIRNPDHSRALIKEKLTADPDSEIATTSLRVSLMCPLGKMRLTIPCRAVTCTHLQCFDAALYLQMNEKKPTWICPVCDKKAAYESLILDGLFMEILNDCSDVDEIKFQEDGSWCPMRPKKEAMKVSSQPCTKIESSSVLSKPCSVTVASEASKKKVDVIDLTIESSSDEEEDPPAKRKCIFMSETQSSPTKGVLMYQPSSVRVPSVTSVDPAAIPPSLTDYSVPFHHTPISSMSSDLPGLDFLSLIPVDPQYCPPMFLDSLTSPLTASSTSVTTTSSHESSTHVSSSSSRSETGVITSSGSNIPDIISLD
inactive: erlotinib 0.043 | [1] -0.277 | [2] 0.035 | [3] 0 | [5] 0.019 | [6] 0.039 | [7] 0.037 | [8] -0.002 | IRAK-1-4 Inhibitor I 0.053

PHF14 (UniProt O94880)
inactive: [1] 0.032 | [3] -0.01 | [4] -0.06 | [5] -0.086 | [6] 0.045 | [7] -0.423 | [8] 0.432 | IRAK-1-4 Inhibitor I 0.035

PIK3CG (UniProt P48736)
inactive: erlotinib 0.045 | [1] 0 | [2] -0.011 | [3] 0.045 | [5] -0.047 | [6] -0.005 | [7] 0 | [8] 0.003 | IRAK-1-4 Inhibitor I -0.011

PIP5K1A (UniProt Q99755)
Sequence of UniProt Q99755 (Q99755 whole entry, looked up): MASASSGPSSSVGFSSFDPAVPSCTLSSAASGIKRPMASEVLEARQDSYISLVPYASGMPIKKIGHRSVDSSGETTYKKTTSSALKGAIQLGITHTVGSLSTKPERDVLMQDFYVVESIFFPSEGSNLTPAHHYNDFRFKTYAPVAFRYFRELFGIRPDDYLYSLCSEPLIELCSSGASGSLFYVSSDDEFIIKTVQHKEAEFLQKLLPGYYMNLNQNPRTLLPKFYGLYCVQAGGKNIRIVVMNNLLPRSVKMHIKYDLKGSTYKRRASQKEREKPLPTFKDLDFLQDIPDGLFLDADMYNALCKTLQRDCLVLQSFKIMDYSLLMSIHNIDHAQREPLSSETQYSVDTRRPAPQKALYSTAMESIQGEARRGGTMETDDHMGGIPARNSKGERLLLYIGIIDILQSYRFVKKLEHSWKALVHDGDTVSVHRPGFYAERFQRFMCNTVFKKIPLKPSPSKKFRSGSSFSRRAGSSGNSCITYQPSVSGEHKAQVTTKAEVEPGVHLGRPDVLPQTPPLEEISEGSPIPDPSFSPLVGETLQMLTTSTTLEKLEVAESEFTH
inactive: erlotinib 0.036 | [2] -0.14 | [4] 0.022 | [5] -0.062 | IRAK-1-4 Inhibitor I -0.195

PFN3 (UniProt P60673)
inactive: [1] -0.231 | [3] -0.078 | [6] -0.162 | [7] -0.041 | [8] 0.155

PPP2R5C isoform 2 (UniProt Q13362)
inactive: erlotinib 0.003 | [1] 0.044 | [2] 0.024 | [3] -0.046 | [4] 0.186 | [5] 0.024 | [6] 0.013 | IRAK-1-4 Inhibitor I 0.052

PIK3CD (UniProt O00329)
inactive: erlotinib -0.014 | [1] -0.162 | [2] -0.095 | [3] 0.034 | [4] 0.091 | [5] -0.031 | [6] 0.098 | IRAK-1-4 Inhibitor I 0.109

NA (UniProt Q4G0T1)
active: [2] 0.348
inactive: erlotinib -0.178 | [5] 0.017 | IRAK-1-4 Inhibitor I 0.002

PTK2 isoform 2 (UniProt Q05397)
inactive: erlotinib 0.002 | [2] 0.006 | [4] -0.114 | [7] 0.193 | [8] -0.016

PRR4 (UniProt Q16378)
inactive: erlotinib -0.097 | [1] 1.59 | [2] -0.193 | [3] -0.167 | [5] -0.11 | [6] -0.484 | [7] -0.127 | [8] 1.09 | IRAK-1-4 Inhibitor I -0.048

PHKG1 isoform 2 (UniProt Q16816)
inactive: erlotinib 0.003 | [1] -0.127 | [2] 0.187 | [3] 0.061 | [5] 0.029 | [6] 0.399 | [7] 0.157 | [8] 0.014 | IRAK-1-4 Inhibitor I -0.102

PRPF38A (UniProt Q8NAV1)
inactive: erlotinib -0.012 | [1] -0.016 | [2] 0.049 | [3] -0.025 | [4] 0.044 | [5] 0.05 | [6] 0.042 | [7] 0.005 | [8] -0.018 | IRAK-1-4 Inhibitor I 0.057

POLR2F (UniProt P61218)
inactive: erlotinib -0.05 | [1] -0.272 | [2] 0.069 | [3] -0.091 | [4] 0.033 | [5] 0.076 | [6] 0.01 | [7] 0.101 | [8] 0.019 | IRAK-1-4 Inhibitor I -0.052
